Assay results published in PubChem BioAssay AID493000 (Johns Hopkins Ion Channel Center, 2010).
The whole screen tested about 1,900 compounds, of which about 390 (21%) were called active. No rule for the calls is given here. Only a sample is shown.

Test: carbachol calcium response in non-induced M3R cells, confirmation, counter-screen for RGS4 inhibitor project, cell-based, HEK293 M3R (AID 493000);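 also: RGS4 induction absent so cells express M3R without RGS4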;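 as to activity (percent): higher means more calcium signal and flags a non-specific hit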
Conditions: carbachol calcium Fluo-4, at 10 µM, submaximal (EC20) carbachol stimulus; hits give high values, buffer wells 0%, carbachol control wells 100%

Compound	activity (percent)
Brc1ccc(-c2csc(N/N=C/c3cccnc3)n2)cc1	inactive
CCOC(=O)[C@@H]1[C@H]2COc3ccc(Br)cc3[C@H]2N2C(=O)N(c3ccc(Cl)cc3)C(=O)[C@@]12C	inactive
O=C(O)c1ccc2c(=O)n3c(nc2c1)/C(=C/c1ccc(Cl)c([N+](=O)[O-])c1)CC3	inactive
CNc1nc(Nc2ccc(C)c(Cl)c2)nc(N)c1[N+](=O)[O-]	inactive
Cc1nc(Nc2ccc(S(=O)(=O)N3CCCC3)cc2)c2nnn(Cc3ccccc3)c2n1	inactive
CC(C)Cc1nc(Nc2ccc(S(=O)(=O)N3CCCC3)cc2)c2nnn(Cc3ccccc3)c2n1	inactive
Cc1cc(C)nc(S/C=C/C(=O)c2ccccc2)n1	inactive
Cn1c(-c2ccco2)nc2cc3ccccc3cc21	inactive
COC(=O)Cn1cc(/C=C/[N+](=O)[O-])c2ccccc21	38% (active)
C#CCOc1ccc(/C=C2/C(=O)NN(c3ccccc3)C2=O)cc1OC	inactive
COc1ccc(-c2csc(Nc3ccc(O)cc3)n2)cc1	inactive
Cc1noc(NS(=O)(=O)c2ccc(N/C=C/C(=O)c3ccccc3)cc2)c1C	inactive
CS(=O)(=O)N(CC(O)Cn1c2ccccc2c2ccccc21)c1cccc2ccccc12 (centres undefined)	inactive
Oc1ccc(/C=N/Nc2ccc(C(F)(F)F)cn2)cc1O	34.5% (active)
CC(=O)Nc1ccc(S(=O)(=O)Nc2nc(-c3ccc(C(C)(C)C)cc3)cs2)cc1	51% (active)
CCn1c(O)c(N=NC2=NC(=O)CS2)c2cc(C)ccc21	inactive
COc1cc(Br)cc(/C=N/c2ncn[nH]2)c1O	inactive
COc1cc(/C=C2/C(=O)ON=C2C)ccc1OCc1ccccc1F	inactive
O=C(CCN1CCc2ccccc2C(O)(c2ccccc2)C1)c1ccc2c(c1)OCCO2 (centres undefined)	34.5% (active)
COc1ccc(/C(O)=C2/C(=O)C(=O)N(c3nc(C)c(C)s3)C2c2ccco2)cc1 (centres undefined)	inactive

Compound	activity (percent)
Cc1ccc(Nc2nc(N)nc(CSc3nnc(C)s3)n2)cc1	inactive
COc1cc(/C=C2/C(=O)NN(c3cccc(Cl)c3)C2=O)cc(Br)c1O	28.5% (active)
C#CCOc1ccc(/C=C2/C(=O)ON=C2C)cc1OCC	inactive
O=[N+]([O-])c1c(NCCO)cc(Sc2nc3ccccc3s2)c2nonc12	inactive
Cc1ccc(NC(=O)c2c(NC(=O)CCC(=O)O)sc3c2CCCCC3)cc1	inactive
CCC(c1nnnn1Cc1ccco1)N(Cc1cc2cc(OC)ccc2[nH]c1=O)C1CCCCC1 (centres undefined)	inactive
CCCCC1S/C(=N/N=C/c2cccs2)NC1=O (centres undefined)	inactive
Cc1ccc(Sc2cc(N3CCOCC3)nc(-c3ccccc3)n2)cc1	55.5% (active)
O=C(NCc1ccccc1)c1ccc(S(=O)(=O)Nc2cccc(C(F)(F)F)c2)cc1	inactive
COC(=O)C1CCN(C(=O)c2cc(=O)[nH]c3ccccc23)CC1	inactive
COc1ccc(NCc2nnc(SCc3ccccc3)n2-c2ccc(OC)cc2)cc1	inactive
O=[N+]([O-])/C=C/c1ccc2c(ccn2Cc2ccccc2)c1	inactive
Cc1ccc(C)c(Cn2nnc3c(=O)[nH]c(C(=O)Nc4ccc(F)cc4)nc32)c1	45.5% (active)
Nc1ccccc1SC(C[N+](=O)[O-])c1ccccc1 (centres undefined)	inactive
CCOc1ccc(NC(=O)C/C(C)=N/NC(=O)Cc2cccs2)cc1	inactive
Cc1nc(-c2ccccc2)sc1C(=O)/C=C/c1ccccc1	inactive
O=C1NC(c2ccc(-c3ccccc3[N+](=O)[O-])o2)C(C(=O)c2ccc(Cl)cc2)C(O)(C(F)(F)F)N1 (centres undefined)	38.5% (active)
C=CCOc1ccc(/C=C2/C(=O)ON=C2C)cc1OCC	32.5% (active)
Nc1cccc(-c2cc(-c3ccccc3)nc(-c3cccc(N)c3)n2)c1	inactive
Cc1ccc(-c2c3c(=O)n(C)c(=O)n(C)c3cn2-n2cnnc2)cc1	inactive

Compound	activity (percent)
COc1ccc(S(=O)(=O)Nc2ccc(O)c(Sc3nc4ccccc4s3)c2)cc1	inactive
COc1ccc(OC)c(S(=O)(=O)N2CCCC(C(=O)N3CCC(C(N)=O)CC3)C2)c1 (centres undefined)	inactive
Cc1cc(-c2n[nH]c(=S)n2/N=C/C(Br)=C/c2ccccc2)n[nH]1	inactive
O=C(/C=C/c1ccc(Cl)c([N+](=O)[O-])c1)c1cccnc1	43.5% (active)
O=C(N/N=C/c1ccccc1O)/C(=C/c1ccccc1)CCO	inactive
O=C(COC(=O)c1cccc(Br)c1)Nc1cccc2c1C(=O)c1ccccc1C2=O	inactive
CNCC(O)c1ccc(O)c(O)c1 (centres undefined)	inactive
Cc1ccsc1/C=N/n1c(=S)[nH]nc(C)c1=O	inactive
CCOC(=O)C1=NN(c2ccc(Cl)cc2)/C(=C/C2=NCCc3cc(OC)c(OC)cc32)S1	inactive
Cc1ccc(S/C(=N\S(=O)(=O)c2ccc(Cl)cc2)c2ccccc2)cc1	inactive
O=C(/C=C/Sc1ncn[nH]1)c1ccc(Cl)cc1	32.5% (active)
Cc1nn(C(C)C(=O)N2CCOCC2)c(=O)c2nn(-c3ccccc3)c(C)c12 (centres undefined)	inactive
CCOC(=O)C1CCN(C(c2cc3cc(C)cc(C)c3[nH]c2=O)c2nnnn2C2CCCCC2)CC1 (centres undefined)	inactive
O=C(/C=C/c1ccc(Cl)c([N+](=O)[O-])c1)c1ccc(O)cc1	43.5% (active)
COc1ccc(/C=C/C(=O)c2ccc(OC)cc2O)cc1	inactive
c1ccc(C[C@H]2CNCCN2CCC23CC4CC(CC(C4)C2)C3)cc1	inactive
Cc1ccc(/C=C2\CCn3c2nc2cc(C(=O)O)ccc2c3=O)c(C)c1	33% (active)
CCc1ccc(C2C(C#N)=C(N)N(N3CCOCC3)C3=C2C(=O)CC(C)(C)C3)s1 (centres undefined)	inactive
O=C1c2ccccc2NC(c2ccc(-c3cccc(Cl)c3)o2)N1O (centres undefined)	inactive
